Residue numbers refer to the chain shown, from its start. The full ranking holds about 16,000 sequences; the median of “ka relative to ugcaugu” is about 0.096, and the highest 2% start at about 0.35. Many of the other results were omitted from the sample, so the highest values are more common in it than they were.

Sequences and labels used below:
T1: RBFOX1 RRM RbFoxmut (Fox-RRM*) (Homo sapiens, UniProt Q9NWB1 109-208, R118D;E147R;N151S;E152T)
T1 sequence: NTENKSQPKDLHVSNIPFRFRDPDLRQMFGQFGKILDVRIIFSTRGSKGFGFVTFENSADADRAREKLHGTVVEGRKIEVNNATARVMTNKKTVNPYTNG

B1: AUGACGA (DNA:RNA)
RNA: GGGAGACCGGAAUUCAGAUUGUCCAUGACGAUUAAAUCCCGUCGUAGCCACCA
DNA 1: CAATCTGAATTCCGGTCTCCC
DNA 2: TGGTGGCTACGACGGGATT
B2: UACCUCG (DNA:RNA)
RNA: GGGAGACCGGAAUUCAGAUUGUCCUACCUCGUUAAAUCCCGUCGUAGCCACCA
DNA 1: CAATCTGAATTCCGGTCTCCC
DNA 2: TGGTGGCTACGACGGGATT
B3: UUUCACA (DNA:RNA)
RNA: B2 RNA with A26U, C27U, U29A, G31A
DNA 1: CAATCTGAATTCCGGTCTCCC
DNA 2: TGGTGGCTACGACGGGATT
B4: AGUUGGC (DNA:RNA)
RNA: B1 RNA with U26G, G27U, A28U, C29G, A31C
DNA 1: CAATCTGAATTCCGGTCTCCC
DNA 2: TGGTGGCTACGACGGGATT
B5: AAGCUUU (DNA:RNA)
RNA: B2 RNA with U25A, C27G, C30U, G31U
DNA 1: CAATCTGAATTCCGGTCTCCC
DNA 2: TGGTGGCTACGACGGGATT
B6: GACCGCU (DNA:RNA)
RNA: B2 RNA with U25G, U29G, G31U
DNA 1: CAATCTGAATTCCGGTCTCCC
DNA 2: TGGTGGCTACGACGGGATT
B7: GCCGCGG (DNA:RNA)
RNA: B1 RNA with A25G, U26C, G27C, A28G, A31G
DNA 1: CAATCTGAATTCCGGTCTCCC
DNA 2: TGGTGGCTACGACGGGATT
B8: CCUACUC (DNA:RNA)
RNA: B1 RNA with A25C, U26C, G27U, G30U, A31C
DNA 1: CAATCTGAATTCCGGTCTCCC
DNA 2: TGGTGGCTACGACGGGATT
B9: GCGAACC (DNA:RNA)
RNA: B1 RNA with A25G, U26C, C29A, G30C, A31C
DNA 1: CAATCTGAATTCCGGTCTCCC
DNA 2: TGGTGGCTACGACGGGATT
B10: GAUUGUG (DNA:RNA)
RNA: B2 RNA with U25G, C27U, C28U, U29G, C30U
DNA 1: CAATCTGAATTCCGGTCTCCC
DNA 2: TGGTGGCTACGACGGGATT
B11: GCGAAUU (DNA:RNA)
RNA: B1 RNA with A25G, U26C, C29A, G30U, A31U
DNA 1: CAATCTGAATTCCGGTCTCCC
DNA 2: TGGTGGCTACGACGGGATT
B12: GCGAUUG (DNA:RNA)
RNA: B1 RNA with A25G, U26C, C29U, G30U, A31G
DNA 1: CAATCTGAATTCCGGTCTCCC
DNA 2: TGGTGGCTACGACGGGATT
B13: GCGCGAA (DNA:RNA)
RNA: B1 RNA with A25G, U26C, A28C, C29G, G30A
DNA 1: CAATCTGAATTCCGGTCTCCC
DNA 2: TGGTGGCTACGACGGGATT
B14: GAACGUC (DNA:RNA)
RNA: B2 RNA with U25G, C27A, U29G, C30U, G31C
DNA 1: CAATCTGAATTCCGGTCTCCC
DNA 2: TGGTGGCTACGACGGGATT
B15: CGAUGUG (DNA:RNA)
RNA: B2 RNA with U25C, A26G, C27A, C28U, U29G, C30U
DNA 1: CAATCTGAATTCCGGTCTCCC
DNA 2: TGGTGGCTACGACGGGATT
B16: GCGACCG (DNA:RNA)
RNA: B1 RNA with A25G, U26C, G30C, A31G
DNA 1: CAATCTGAATTCCGGTCTCCC
DNA 2: TGGTGGCTACGACGGGATT
B17: GCGAAUG (DNA:RNA)
RNA: B1 RNA with A25G, U26C, C29A, G30U, A31G
DNA 1: CAATCTGAATTCCGGTCTCCC
DNA 2: TGGTGGCTACGACGGGATT
B18: GCGAACG (DNA:RNA)
RNA: B1 RNA with A25G, U26C, C29A, G30C, A31G
DNA 1: CAATCTGAATTCCGGTCTCCC
DNA 2: TGGTGGCTACGACGGGATT
B19: GAAUGUG (DNA:RNA)
RNA: B2 RNA with U25G, C27A, C28U, U29G, C30U
DNA 1: CAATCTGAATTCCGGTCTCCC
DNA 2: TGGTGGCTACGACGGGATT
B20: GCGAAUC (DNA:RNA)
RNA: B1 RNA with A25G, U26C, C29A, G30U, A31C
DNA 1: CAATCTGAATTCCGGTCTCCC
DNA 2: TGGTGGCTACGACGGGATT
B21: GAUUAAU (DNA:RNA)
RNA: B2 RNA with U25G, C27U, C28U, U29A, C30A, G31U
DNA 1: CAATCTGAATTCCGGTCTCCC
DNA 2: TGGTGGCTACGACGGGATT
B22: UUGCUUC (DNA:RNA)
RNA: B2 RNA with A26U, C27G, C30U, G31C
DNA 1: CAATCTGAATTCCGGTCTCCC
DNA 2: TGGTGGCTACGACGGGATT
B23: AGAGUCA (DNA:RNA)
RNA: B1 RNA with U26G, G27A, A28G, C29U, G30C
DNA 1: CAATCTGAATTCCGGTCTCCC
DNA 2: TGGTGGCTACGACGGGATT
B24: UCCAGUA (DNA:RNA)
RNA: B1 RNA with A25U, U26C, G27C, C29G, G30U
DNA 1: CAATCTGAATTCCGGTCTCCC
DNA 2: TGGTGGCTACGACGGGATT
B25: GAAUGUC (DNA:RNA)
RNA: B2 RNA with U25G, C27A, C28U, U29G, C30U, G31C
DNA 1: CAATCTGAATTCCGGTCTCCC
DNA 2: TGGTGGCTACGACGGGATT
B26: GACCGUC (DNA:RNA)
RNA: B2 RNA with U25G, U29G, C30U, G31C
DNA 1: CAATCTGAATTCCGGTCTCCC
DNA 2: TGGTGGCTACGACGGGATT
B27: GAAAAUG (DNA:RNA)
RNA: B2 RNA with U25G, C27A, C28A, U29A, C30U
DNA 1: CAATCTGAATTCCGGTCTCCC
DNA 2: TGGTGGCTACGACGGGATT
B28: AAAGCCU (DNA:RNA)
RNA: B1 RNA with U26A, G27A, A28G, G30C, A31U
DNA 1: CAATCTGAATTCCGGTCTCCC
DNA 2: TGGTGGCTACGACGGGATT
B29: CUAUCCC (DNA:RNA)
RNA: B1 RNA with A25C, G27A, A28U, G30C, A31C
DNA 1: CAATCTGAATTCCGGTCTCCC
DNA 2: TGGTGGCTACGACGGGATT
B30: GAAGAAU (DNA:RNA)
RNA: B2 RNA with U25G, C27A, C28G, U29A, C30A, G31U
DNA 1: CAATCTGAATTCCGGTCTCCC
DNA 2: TGGTGGCTACGACGGGATT
B31: GGGGUUC (DNA:RNA)
RNA: B1 RNA with A25G, U26G, A28G, C29U, G30U, A31C
DNA 1: CAATCTGAATTCCGGTCTCCC
DNA 2: TGGTGGCTACGACGGGATT
B32: GUCCCGG (DNA:RNA)
RNA: B1 RNA with A25G, G27C, A28C, A31G
DNA 1: CAATCTGAATTCCGGTCTCCC
DNA 2: TGGTGGCTACGACGGGATT
B33: CGGUUCG (DNA:RNA)
RNA: B2 RNA with U25C, A26G, C27G, C28U
DNA 1: CAATCTGAATTCCGGTCTCCC
DNA 2: TGGTGGCTACGACGGGATT
B34: GUUCGGG (DNA:RNA)
RNA: B1 RNA with A25G, G27U, A28C, C29G, A31G
DNA 1: CAATCTGAATTCCGGTCTCCC
DNA 2: TGGTGGCTACGACGGGATT
B35: GGGUUCG (DNA:RNA)
RNA: B2 RNA with U25G, A26G, C27G, C28U
DNA 1: CAATCTGAATTCCGGTCTCCC
DNA 2: TGGTGGCTACGACGGGATT
B36: CGUUCGG (DNA:RNA)
RNA: B1 RNA with A25C, U26G, G27U, A28U, A31G
DNA 1: CAATCTGAATTCCGGTCTCCC
DNA 2: TGGTGGCTACGACGGGATT
B37: GGUUAUG (DNA:RNA)
RNA: B2 RNA with U25G, A26G, C27U, C28U, U29A, C30U
DNA 1: CAATCTGAATTCCGGTCTCCC
DNA 2: TGGTGGCTACGACGGGATT
B38: GGUUCGG (DNA:RNA)
RNA: B1 RNA with A25G, U26G, G27U, A28U, A31G
DNA 1: CAATCTGAATTCCGGTCTCCC
DNA 2: TGGTGGCTACGACGGGATT
B39: CGUUAUG (DNA:RNA)
RNA: B2 RNA with U25C, A26G, C27U, C28U, U29A, C30U
DNA 1: CAATCTGAATTCCGGTCTCCC
DNA 2: TGGTGGCTACGACGGGATT

The assay addresses T1, RBFOX1 RRM RbFoxmut (Fox-RRM*). Kind of assay: EMSA; HiTS-Eq, 1 nM pool, 10 min; buffer printed only for the single-RNA assays: 10 mM Tris pH 7.5, 150 mM NaCl, 3.4 mM EDTA, 0.001% NP-40, 30 C. The note with it: tags: His6 N-terminal (pET28a); label: 5' 32P. In a few lines: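 These values rest on relative association constants, computed from read-count changes of each RNA species versus the control reaction and normalised to the cognate motif. Reads came from free RNA recovered by 8% native PAGE after purified RbFox RRM (wild type or mutant) at increasing concentrations was equilibrated for 10 min in 50 µL with 1 nM of a 5′-radiolabelled pool with 7 randomized nucleotides and DNA-annealed flanks.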
On the technique in general: A gel shift assay detects complexes by their altered migration in electrophoresis.
As to B1, the binding signal was 0.0609 KA relative to UGCAUGU.
The same measure for B2: 0.107 KA relative to UGCAUGU; for B3: 0.0896 KA relative to UGCAUGU; for B4: 0.107 KA relative to UGCAUGU.
Take B5: the binding signal was 0.0764 KA relative to UGCAUGU.
With B6 the figure was 0.0966 KA relative to UGCAUGU; with B7, 0.0996 KA relative to UGCAUGU.
Consider B8, for which the binding signal is 0.0423 KA relative to UGCAUGU.
For B9, the binding signal was 0.0798 KA relative to UGCAUGU.
The same measure for B10: 0.249 KA relative to UGCAUGU; for B11: 0.113 KA relative to UGCAUGU; for B12: 0.206 KA relative to UGCAUGU.
With B13, the binding signal is 0.104 KA relative to UGCAUGU.
On to B14, for which the binding signal is 0.102 KA relative to UGCAUGU.
With B15 the figure was 0.151 KA relative to UGCAUGU; with B16, 0.111 KA relative to UGCAUGU.
Regarding B17, the binding signal was 1.44 KA relative to UGCAUGU.
The same measure for B18: 0.354 KA relative to UGCAUGU; for B19: 1.27 KA relative to UGCAUGU; for B20: 0.385 KA relative to UGCAUGU.
With B21 the figure was 0.0998 KA relative to UGCAUGU.
The same measure for B22: 0.157 KA relative to UGCAUGU.
With B23, the binding signal is 0.106 KA relative to UGCAUGU.
With B24 the figure was 0.135 KA relative to UGCAUGU; with B25, 0.55 KA relative to UGCAUGU.
The same measure for B26: 0.0863 KA relative to UGCAUGU.
Consider B27, for which the binding signal was 0.1 KA relative to UGCAUGU.
Take B28: the binding signal was 0.0705 KA relative to UGCAUGU.
On to B29, for which the binding signal is 0.0664 KA relative to UGCAUGU.
The same measure for B30: 0.0873 KA relative to UGCAUGU; for B31: 0.239 KA relative to UGCAUGU; for B32: 0.0859 KA relative to UGCAUGU.
With B33, the binding signal was 0.371 KA relative to UGCAUGU.
Regarding B34, the binding signal was 0.0874 KA relative to UGCAUGU.
The same measure for B35: 0.4 KA relative to UGCAUGU.
Consider B36, for which the binding signal was 0.115 KA relative to UGCAUGU.
The same measure for B37: 0.585 KA relative to UGCAUGU.
Regarding B38, the binding signal was 0.126 KA relative to UGCAUGU.
With B39 the figure was 0.269 KA relative to UGCAUGU.

Source of the values: article PMC9911399, “Two distinct binding modes provide the RNA-binding protein RbFox with extraordinary sequence specificity”.
